Experimental data: the supplement of paper PMC11537057
Structures can show the parent of a compound that is named as a salt. Among all 1,700 compounds or so, about 15 (0.9%) showed activity.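 Rule for the calls: active = infection cut by 80% or more with cell growth above 90% in both runs; inactive = the rest.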 The entries come from a sample that favours actives as a whole.

system: HSV-1 strain 17 YFP-ICP4 in A549; test: HSV-1 infection relative to DMSO (ICP4-YFP per H2B-RFP signal); higher = more viral infection (less antiviral activity), active = hit call of the paper; details: 10 µM; 48 h; MOI: 0.1
Procedure: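 Selleck FDA-approved library (L1300) screened in duplicate at 10 µM on A549 H2B-mRuby cells in 384-well plates, infected with HSV-1 strain 17 YFP-ICP4 at MOI 0.1 one hour before drug addition. Imaged after 2 days at 37°C. Cell growth (H2B-RFP) and infection (ICP4-YFP) are expressed as % of DMSO-treated wells. Hits: growth >90% and infection <20% of DMSO.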

Structure (SMILES) | HSV-1 infection
C[N+]1(C)[C@@H]2C[C@@H](OC(=O)C(O)(c3cccs3)c3cccs3)C[C@H]1[C@@H]1O[C@@H]12 [Tiotropium Bromide hydrate] | 100% (inactive)
CCOCCn1c(C2CCN(CCc3ccc(C(C)(C)C(=O)O)cc3)CC2)nc2ccccc21 [Bilastine] | 107% (inactive)
CC1(C)S[C@@H]2[C@H](NC(=O)Cc3ccccc3)C(=O)N2[C@H]1C(=O)O.CCN(CC)CCOC(=O)c1ccc(N)cc1 [Penicillin G Procaine] | 120% (inactive)
Cc1cncc(CN2CCC(=C3c4ccc(Cl)cc4CCc4cccnc43)CC2)c1 [Rupatadine Fumarate] | 108% (inactive)
CO[C@H]1O[C@H](COS(=O)(=O)O)[C@@H](O[C@@H]2O[C@@H](C(=O)O)[C@@H](O[C@H]3O[C@H](COS(=O)(=O)O)[C@@H](O[C@@H]4O[C@H](C(=O)O)[C@@H](O[C@H]5O[C@H](COS(=O)(=O)O)[C@@H](O)[C@H](O)[C@H]5NS(=O)(=O)O)[C@H](O)[C@H]4O)[C@H](OS(=O)(=O)O)[C@H]3NS(=O)(=O)O)[C@H](O)[C@H]2OS(=O)(=O)O)[C@H](O)[C@H]1NS(=O)(=O)O [Fondaparinux Sodium] | 104% (inactive)
O=c1c(-n2ccnn2)c[nH]n1-c1cc(N2CCOCC2)ncn1 [Molidustat (BAY 85-3934)] | 81.4% (inactive)
CC(C)OC(=O)[C@H](C)N[P@](=O)(CO[C@H](C)Cn1cnc2c(N)ncnc21)Oc1ccccc1 [Tenofovir Alafenamide (GS-7340)] | 2.77% (active)
CC(C)OC(=O)OCOP(=O)(CO[C@H](C)Cn1cnc2c(N)ncnc21)OCOC(=O)OC(C)C [Tenofovir Disoproxil Fumarate] | 86.9% (inactive)
CC(C)OC(=O)[C@H](C)N[P@](=O)(OC[C@H]1O[C@@H](n2ccc(=O)[nH]c2=O)[C@](C)(F)[C@@H]1O)Oc1ccccc1 [Sofosbuvir (PSI-7977, GS-7977)] | 105% (inactive)
CCN(C(=O)c1c(O)c2c(Cl)cccc2n(C)c1=O)c1ccccc1 [Laquinimod] | 117% (inactive)
CC(=O)Nc1cccc(-n2c(=O)n(C3CC3)c(=O)c3c(Nc4ccc(I)cc4F)n(C)c(=O)c(C)c32)c1 | 43.8% (inactive)
Cc1ccccc1C(=O)Nc1ccc(C(=O)N2CCCC(O)c3cc(Cl)ccc32)c(C)c1 (stereo unspecified) [Tolvaptan] | 68% (inactive)
Cc1[nH]c2ccccc2c1CCNCc1ccc(/C=C/C(=O)NO)cc1 [Panobinostat (LBH589)] | 34.1% (inactive)
CC(C)C[C@H](NC(=O)[C@@H](NC(=O)c1cccc(-c2ccccc2)n1)[C@@H](C)O)B(O)O | 106% (inactive)
CN(C(=O)c1ccc(F)cc1C(F)(F)F)C1CCN(c2nnc(-c3ccnn3C)c3ccccc23)CC1 | 113% (inactive)
O=c1[nH]c(=O)n([C@H]2C[C@H](O)[C@@H](CO)O2)cc1I [Idoxuridine] | 2.44% (active)
Cc1cn([C@H]2O[C@@H](CO)[C@H](O)[C@H]2F)c(=O)[nH]c1=O [Clevudine] | 114% (inactive)
O=c1[nH]c(=O)n([C@H]2C[C@H](O)[C@@H](CO)O2)cc1/C=C/Br [Brivudine] | 2.36% (active)
O=c1[nH]c(=O)n([C@H]2C[C@H](O)[C@@H](CO)O2)cc1C(F)(F)F [Trifluridine] | 20.6% (inactive)

Structure (SMILES) | HSV-1 infection
Cc1cn([C@H]2C[C@H](N=[N+]=[N-])[C@@H](CO)O2)c(=O)[nH]c1=O [Zidovudine] | 89.6% (inactive)
Cc1cn([C@@H]2C[C@@H](O)[C@H](CO)O2)c(=O)[nH]c1=O [Telbivudine] | 139% (inactive)
CCNC1(C(N)=O)CCN(c2ncnc3c2nc(-c2ccccc2Cl)n3-c2ccc(Cl)cc2)CC1 | 105% (inactive)
O=C1C(CC[S+]([O-])c2ccccc2)C(=O)N(c2ccccc2)N1c1ccccc1 (racemic) [(+/-)-Sulfinpyrazone] | 111% (inactive)
C=CN1CCCC1=O.II [Povidone iodine] | 108% (inactive)
CCCCCOc1ccccc1/C(=C\SC)n1ccnc1 [Neticonazole Hydrochloride] | 61.4% (inactive)
CC(C)(C)C#Cc1cc(N(C(=O)[C@H]2CC[C@H](C)CC2)[C@H]2CC[C@H](O)CC2)c(C(=O)O)s1 [Lomibuvir (VX-222, VCH-222)] | 130% (inactive)
COc1cc2c(cc1OC)CN(CCc1ccc(NC(=O)c3cccc4c(=O)c5cccc(OC)c5[nH]c34)cc1)CC2 | 135% (inactive)
COC(=O)N[C@H](C(=O)N1CC2(CC2)C[C@H]1c1nc(-c2ccc3c(c2)C(F)(F)c2cc(-c4ccc5[nH]c([C@@H]6[C@H]7CC[C@H](C7)N6C(=O)[C@@H](NC(=O)OC)C(C)C)nc5c4)ccc2-3)c[nH]1)C(C)C [Ledipasvir (GS5885)] | 105% (inactive)
CCCCC[C@](C)(O)/C=C/[C@@H]1[C@@H](C/C=C\CCCC(=O)O)[C@@H](O)C[C@H]1O [Carboprost] | 117% (inactive)
Nc1ncn([C@H]2C[C@H](O)[C@@H](CO)O2)c(=O)n1 [Decitabine] | 7.64% (active)
Nc1ccn([C@H]2CC[C@@H](CO)O2)c(=O)n1 [Zalcitabine] | 98.8% (inactive)
NC(=O)c1ncn([C@@H]2O[C@H](CO)[C@@H](O)[C@H]2O)c1N [AICAR (Acadesine)] | 67.6% (inactive)
Nc1nc(Cl)nc2c1ncn2[C@H]1C[C@H](O)[C@@H](CO)O1 [Cladribine] | 22.3% (inactive)
Nc1ncn([C@@H]2O[C@H](CO)[C@@H](O)[C@H]2O)c(=O)n1 [Azacitidine] | 5.54% (active)
NC(=O)c1ncn([C@@H]2O[C@H](CO)[C@@H](O)[C@H]2O)c1O [Mizoribine] | 89.7% (inactive)
CC#CC(=O)N1CCC[C@H]1c1nc(-c2ccc(C(=O)Nc3ccccn3)cc2)c2c(N)nccn12 [Acalabrutinib (ACP-196)] | 98.3% (inactive)
CNC(=O)CN(CCN(CCN(CC(=O)[O-])CC(=O)NC)CC(=O)[O-])CC(=O)[O-].O.[Gd+3] [Gadodiamide Hydrate] | 108% (inactive)
COc1ccc(C[C@@H](C)NC[C@H](O)c2ccc(O)c(NC=O)c2)cc1 [Arformoterol Tartrate] | 112% (inactive)

Structure (SMILES) | HSV-1 infection
Cn1cnc2c(F)c(Nc3ccc(Br)cc3Cl)c(C(=O)NOCCO)cc21 [Selumetinib (AZD6244)] | 52.5% (inactive)
CNCc1cc(-c2ccccc2F)n(S(=O)(=O)c2cccnc2)c1 [Vonoprazan Fumarate (TAK-438)] | 95.8% (inactive)
CCCNS(=O)(=O)Nc1ncnc(OCCOc2ncc(Br)cn2)c1-c1ccc(Br)cc1 [Macitentan] | 93.1% (inactive)
C[C@@H](O)[C@H]1C(=O)N2C(C(=O)OCOC(=O)C(C)(C)C)=C(SC3CN(C4=NCCS4)C3)[C@H](C)[C@H]12 [Tebipenem Pivoxil] | 92.2% (inactive)
CC1CCC(C(C)C)C(O)C1 (single isomer, unassigned; (-)) [(-)-Menthol] | 99.1% (inactive)
CC(C)[C@H](N)C(=O)OCC(CO)OCn1cnc2c(=O)[nH]c(N)nc21 (stereo partly specified) [Valganciclovir HCl] | 2.02% (active)
Nc1ccn(C[C@@H](CO)OCP(=O)(O)O)c(=O)n1 [Cidofovir] | 45.8% (inactive)
CC(C)[C@H](N)C(=O)OCCOCn1cnc2c(=O)nc(N)[nH]c21 [Valaciclovir HCl] | 4.82% (active)
C[C@H](Cn1cnc2c(N)ncnc21)OCP(=O)(O)O [Tenofovir] | 119% (inactive)
Nc1nc2c(ncn2COC(CO)CO)c(=O)[nH]1 [Ganciclovir] | 2.93% (active)
Nc1nc2c(ncn2COCCO)c(=O)[nH]1 [Aciclovir] | 3.03% (active)
C=C1[C@H](CO)[C@@H](O)C[C@@H]1n1cnc2c(=O)[nH]c(N)nc21 [Entecavir] | 7.02% (active)
O=c1[nH]cnc2c1ncn2[C@@H]1O[C@H](CO)[C@@H](O)[C@H]1O [Inosine] | 82.6% (inactive)
C=C1[C@H](CO)[C@@H](O)C[C@@H]1n1cnc2c(=O)[nH]c(N)nc21 [Entecavir Hydrate] | 12.1% (active)
O=c1[nH]cnc2c1ncn2[C@H]1CC[C@@H](CO)O1 [Didanosine] | 112% (inactive)
N/N=c1\[nH][nH]/c(=N\N)c2ccccc12 [Dihydralazine sulphate] | 123% (inactive)
C1CNCCNCCNCCN1 [Cyclen] | 105% (inactive)
C=C1CCN([C@H](C)[C@](O)(Cn2cncn2)c2ccc(F)cc2F)CC1 [Efinaconazole] | 93.8% (inactive)
